Sampled rows, rich in hits. Any-hit rate of the full collection: about 12%.
G9a inh = blocks human histone lysine methyltransferase G9a; Q96KQ7; G9a H3K9 monomethylation, AlphaScreen, 2 h; Potency, µM (top dose mostly 102 µM), without a hit: top-dose activity, negative = inhibition, actives largely listed as inhibitors; 350,000 tested, 8.8% active; also: potency is read from the fitted curve at half-maximal effect; % is scaled to controls: 0 for no effect and ±100 for the full control effect; nearly all actives have a fitted effect of over 75% in size
Target sequence (Q96KQ7 913-1193 limits assumed): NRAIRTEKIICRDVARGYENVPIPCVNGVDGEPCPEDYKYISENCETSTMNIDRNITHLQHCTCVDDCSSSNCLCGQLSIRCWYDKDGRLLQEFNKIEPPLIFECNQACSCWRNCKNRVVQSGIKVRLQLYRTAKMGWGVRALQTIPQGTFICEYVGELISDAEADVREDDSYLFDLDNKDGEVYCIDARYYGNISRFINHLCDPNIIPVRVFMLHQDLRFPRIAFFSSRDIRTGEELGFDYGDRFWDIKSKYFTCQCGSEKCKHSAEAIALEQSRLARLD
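Chemiluminescent proximity detection of H3K9 monomethylation, read after 10 min bead incubation in the dark. Reaction: 20 nM G9a, 500 nM biotin-H3K9 peptide, 20 uM SAM cofactor, 2 h, room temperature, following 15 min enzyme-compound preincubation.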
PLK1 PBD block = PLK1 (human) polo-box domain binding inhibition | P53350 | Plk1 PBD binding of FITC phosphopeptide, fluorescence polarization | Potency, µM, for inactives: max response, negative = inhibition, actives largely listed as inhibitors | 360,000 tested, 2.8% active; also: potency is read from the fitted curve at half-maximal effect; series mostly up to about 57 µM; % is scaled to controls: 0 for no effect and ±100 for the full control effect; nearly all actives have a fitted effect of over 65% in size
BAZ2B block = blocks human BAZ2B | AID 504333 | 360,000 tested, 4.4% active | AlphaScreen BAZ2B-H3K14Ac peptide displacement | Potency, µM (highest dose often 114 µM), for inactives: at the top dose activity change, negative = inhibition, actives largely listed as inhibitors; also: potency is read from the fitted curve at half-maximal effect; % is scaled to controls: 0 for no effect and ±100 for the full control effect; nearly all actives have a fitted effect of over 60% in size
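In this displacement format the biotinylated H3(5-23) peptide acetylated at Lys14 serves as ligand at 50 nM, with BAZ2B at 50 nM in PBS pH 7.4 containing 0.01% Tween-20. Donor and acceptor beads are 10 ug/mL final.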
PI5P4Ka inh = inhibitors of human PI5P4K alpha; P48426; PI5P4Kalpha enzyme, ADP-Glo luminescence, 60 min; hits give low values; max response, %; 330,000 tested, 1.2% active; AID 652105; active = max response of -50% or lower; inconclusive = between -30% and -50%; inactive = -30% or higher; also: value at the top dose of about 77 µM; % is scaled to controls: 0 for no effect and ±100 for the full control effect
Target sequence (P48426 whole entry, looked up): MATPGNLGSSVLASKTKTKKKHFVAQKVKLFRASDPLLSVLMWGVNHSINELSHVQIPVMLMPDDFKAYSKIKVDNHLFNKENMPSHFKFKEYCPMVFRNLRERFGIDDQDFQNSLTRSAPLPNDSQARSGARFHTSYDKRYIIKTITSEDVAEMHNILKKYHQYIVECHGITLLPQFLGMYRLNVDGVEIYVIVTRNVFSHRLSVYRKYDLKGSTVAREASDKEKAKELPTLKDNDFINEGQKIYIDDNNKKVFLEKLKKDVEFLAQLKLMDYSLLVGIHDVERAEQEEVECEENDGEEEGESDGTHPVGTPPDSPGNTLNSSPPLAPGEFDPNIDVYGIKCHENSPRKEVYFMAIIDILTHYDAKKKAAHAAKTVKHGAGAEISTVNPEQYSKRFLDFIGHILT
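Controls without substrate or without enzyme flank wells where PI5P4Kalpha converts substrate using 5 microM ATP (final). Incubation lasts 60 minutes at room temperature; ADP formed is read by ADP-Glo luminescence.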
JMJD2A Tudor = blocks the human JMJD2A Tudor domain; O75164; AlphaScreen JMJD2A-Tudor / H3K4me3 peptide binding; Potency, µM (series often up to 114 µM), without a hit: top-dose activity change, negative = inhibition, most hits filed as inhibitors; 390,000 tested, 4.4% active; also: potency is read from the fitted curve at half-maximal effect; % is scaled to controls: 0 for no effect and ±100 for the full control effect; nearly all actives have a fitted effect of over 50% in size
HP1b chromo inh = inhibitors of HP1-beta chromodomain binding to methylated histone tails; AlphaScreen HP1-beta / biotin-H3K9me3 peptide binding; Potency, µM (top dose mostly 114 µM), inactives show at the highest dose activity change, negative = inhibition, actives largely listed as inhibitors; 390,000 tested, 0.56% active; also: potency is read from the fitted curve at half-maximal effect; nearly all actives have a fitted effect of over 70% in size
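Compound inhibition of the preformed complex between 50 nM HP1-beta and 50 nM biotinylated H3K9me3 peptide was read by AlphaScreen. Buffer was PBS pH 7.4 with 0.01% Tween-20. Incubations ran 30 min at room temperature, with 10 ug/mL donor/acceptor beads.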
Active calls of the source: *; ? = inconclusive; . = no result shown; [ ] = dose if it differs, or a comment. Unless noted, calls follow the shape of the dose curve; as a rule, active = well fitted curve in the direction sought with a large enough effect; inconclusive = small, poorly fitted or top-dose-only effect, or another doubt; inactive = no such curve, though single readings can be large; an effect the other way counts as inactive or inconclusive.

SMILES	G9a inh	PLK1 PBD block	BAZ2B block	PI5P4Ka inh	JMJD2A Tudor	HP1b chromo inh
COCC(O)CNc1ccccc1 (stereo not drawn)	?	23.8µM*	-26.6%	-4.7	-32.6%[57.1 µM]	36.8%
COc1ccc(N2CCn3c2nc2c3c(=O)n(CCc3ccccc3)c(=O)n2C)cc1	6.8%	.	-1.2%	.	.	.
O=C(/C=C/c1cccc(Br)c1)Nc1nn[nH]n1	-2.1%	-0.7%	3.0%	-68.7*	?	-3.2%
COc1ccc(C2=NNC(c3ccco3)=Nc3ccc(F)cc32)cc1	44.7µM*	-0.5%	?	2.0	-27.8%	-16.5%
O=C(N/N=C/c1c[nH]c2ccccc12)c1ccc(Br)cc1	-1.7%	-10.1%	-10.3%	?	-31.0%	13.1%
CSc1ccc(-c2nc3cccc(C)n3c2Nc2ccc3c(c2)OCO3)cc1	5.62µM*	.	.	.	28.2µM*	?
COc1ccc(-c2nc(CSCC(=O)NCc3ccccc3Cl)c(C)o2)cc1OC	?	.	-31.3%	.	?	5.5%
Cc1ccc(NC(=O)c2cc(N3C(=O)C4CC=CCC4C3=O)ccc2N2CCOCC2)cc1Cl (stereo not drawn)	-0.5%[59 µM]	-4.8%	-1.0%	3.6	-19.6%	9.1%
Cn1nc(C(=O)Nc2ccc(S(=O)(=O)N3CCCCC3)cc2)c2ccccc2c1=O	?	-10.9%	-27.4%	-1.3	-18.9%	13.7%
Cc1nccn1CCCN1C(=O)OC2(CCCCC2)C1(C)O (stereo not drawn)	-5.6%[59 µM]	21.2µM*	0.3%	-15.1	-10.3%[11.4 µM]	-3.1%
CN(CCC1CCOCC1)C(=O)CC1C(=O)NCCN1Cc1c(F)cccc1Cl (stereo not drawn)	39.8µM*	-17.9%	-18.7%	-6.6	-9.0%	29.0%
Cc1cc(-c2ccccc2)nc2cc(C(N)=O)nn12	28.2µM*	-16.8%	-15.5%	-28.6	-17.4%	22.8%
COc1ccc(C(=O)NCc2ccc3c(c2)CCN3C(=O)c2ccc(Cl)cc2)c(OC)c1	-19.5%[59 µM]	.	-16.0%	.	?	19.2%
O=C(COc1coc(CN2CCc3ccccc32)cc1=O)NCCc1ccccc1	-41.9%	-3.7%	?	-19.1	-23.4%	17.7%
CCc1ncc(CN2CCCC(C(=O)Nc3cccc(-c4cccc(C)c4)c3)C2)cn1 (stereo not drawn)	-3.6%	-6.5%	-18.1%	18.2	79.4µM*	-12.8%
CCc1nc(SCC(=O)Nc2ccc(Br)cn2)n[nH]1	0.5%	.	-14.6%	.	.	.
CS(=O)(=O)C1=NSC2=NC(=O)/C(=C\c3ccc(OC(=O)c4ccco4)cc3)C(=N)N21	?	.	-22.3%	.	.	.
CCN1C(=O)/C(=C2\C=Cc3ccccc3N2CC)SC1=S	?	1.1%	8.91µM*	.	2.82µM*	3.16µM*
CC1(C(=O)Nc2cnc3ccccc3c2)CCN1C(=O)C/C=C/c1ccccc1 (stereo not drawn)	.	0.5%	.	0.1	.	.
CC1CCC(C(C)C)C(=O)C1 (stereo not drawn)	30.4%[59 µM]	.	.	.	.	.
CN1CCN(c2ccccc2NC(=O)c2ccc(-c3ccccc3[N+](=O)[O-])o2)CC1	?	-13.6%	?	12.5	56.2µM*	-30.8%
Cc1ccc(/C=N/NC(=O)Cn2nnc(N)n2)cc1	-2.2%[12.7 µM]	-5.8%	1.6%	0.1	-13.7%	20.0%
CS(=O)c1ccc(-c2nc(-c3ccc(F)cc3)c(-c3ccncc3)[nH]2)cc1 (stereo not drawn)	9.1%[59 µM]	.	.	.	.	.
Cc1ccc(C)c(N2CCN(CCCNC(=O)Cn3c(-c4cccs4)cc4ccccc43)CC2)c1	?	.	35.5µM*	.	?	16.3%
COc1ccc(N2CCN(C(=O)C(=O)c3cc(OC)c(OC)c(OC)c3)CC2)cc1	.	-9.9%	.	6.9	.	.
SMILES	G9a inh	PLK1 PBD block	BAZ2B block	PI5P4Ka inh	JMJD2A Tudor	HP1b chromo inh
Cc1cc2oc(=O)cc(CN3CCCCCCC3)c2cc1Cl	.	-11.1%	.	-6.4	.	.
O=S1(=O)CC(N2CCCC2)CN1Cc1cn(Cc2ccc(Cl)cc2)nn1 (stereo not drawn)	.	-9.8%	.	5.3	.	.
Cc1ccc(/C=C/C(=O)Nc2ccc([N+](=O)[O-])cc2)o1	28.2µM*	-13.4%	50.1µM*	.	-7.7%	14.5%
CCOc1cccc2cc(S(=O)(=O)c3ccccc3F)c(=O)oc12	-47.9%[59 µM]	.	-16.8%	.	-17.5%	-0.4%
O=C(Cn1nnc(-c2ccc(Cl)cc2)n1)NC(=O)NC1CCCC1	.	0.2%	.	-11.6	.	.
Clc1ccc2nc(-c3ccccn3)c(Nc3ccc4c(c3)OCO4)n2c1	17.6%	-9.0%	2.82µM*	2.3	2.24µM*	?
O=C(NNC(=O)C1CCCCC1)C(=O)NC1CCCCC1	10µM*	-2.0%	0.8%	.	?	9.2%
Cc1ccc2c(c1)c1c3n2CCN(C(=O)C2CC2)C3CCC1 (stereo not drawn)	39.8µM*	-3.4%	?	1.1	-34.5%	-1.0%
CN(C)c1ccc(NC(=O)N2CCOCC2)cc1	3.98µM*	-6.2%	?	-11.9	?	-11.9%
CC(=O)c1cccc2c1OC(C)C(=O)N2Cc1ccc(Cl)cc1 (stereo not drawn)	.	3.9%	.	0.4	.	.
CCOC(=O)C1(C)CCCN(C(=O)c2cccc(C#N)c2)C1 (stereo not drawn)	.	-0.1%	.	-10.5	.	.
Cc1cc(NCc2ccccn2)ccc1Br	25.1µM*	-3.6%	50.1µM*	.	8.91µM*	-38.2%
COc1ccc(NC(=O)C2CCN(S(=O)(=O)c3cccc4nonc34)CC2)cc1OC	-7.6%	-7.2%	2.5%	0.3	-16.6%	-7.2%
CCOc1c(Cl)cc(C(=O)N(Cc2ccc(N(C)C)cc2)Cc2ccco2)cc1Cl	?	.	12.6µM*	.	12.6µM*	-23.8%
Cn1c(/C(C#N)=C(\O)c2ccc([N+](=O)[O-])cc2)nc2ccccc21	-35.2%	23.8µM*	.	?	?	26.9%
Cn1nnnc1SCC(=O)Nc1ccccc1Cl	4.3%	-5.9%	9.6%	-1.5	-8.8%	18.6%
O=C(COc1coc(CN2CCc3ccccc32)cc1=O)N1CCCCC1	70.8µM*	-5.1%	-5.5%	4.7	-22.3%	9.3%
O=C(COC(=O)c1cc(S(=O)(=O)N2CCOCC2)ccc1Cl)NCc1ccco1	7.2%[0.501 µM]	0.0%	-1.0%	-3.7	-9.6%	32.8%
Oc1c(CN2CCCCC2)cc(Br)c2cccnc12	?	?	28.2µM*	-20.6	22.4µM*	26.1%
